Screening results as filed in PubChem.
CHRM1 PAM: human CHRM1 positive allosteric modulation. activation, % at 3 µM. actives 0.088% (n = 360,000). AID 588819. CHO-K1 hM1, Fluo-8 calcium fluorescence, ACh EC20; 0% = ACh EC20, 100% = maximal ACh; in the data active = activation above about 19%, passing the limit was not always enough
Target sequence (P11229 whole entry, looked up): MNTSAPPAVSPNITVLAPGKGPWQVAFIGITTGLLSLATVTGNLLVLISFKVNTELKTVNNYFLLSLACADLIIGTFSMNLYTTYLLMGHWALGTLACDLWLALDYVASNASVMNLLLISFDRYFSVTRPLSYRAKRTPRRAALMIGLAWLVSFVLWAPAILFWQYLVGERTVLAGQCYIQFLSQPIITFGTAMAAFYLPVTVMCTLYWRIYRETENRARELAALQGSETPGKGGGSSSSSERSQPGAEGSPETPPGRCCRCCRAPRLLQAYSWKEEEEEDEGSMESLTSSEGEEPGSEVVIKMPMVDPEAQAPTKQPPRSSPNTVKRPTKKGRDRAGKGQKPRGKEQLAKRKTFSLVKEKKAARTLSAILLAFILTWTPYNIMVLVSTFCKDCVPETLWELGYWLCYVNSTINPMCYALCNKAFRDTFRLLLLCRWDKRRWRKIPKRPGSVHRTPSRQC
CHO-K1 Ca ag: counter-screen for M1 agonists: effect in parental CHO-K1 cells. activation, % at 3 µM. Fluo-8 calcium fluorescence; scaled to maximal ATP response, vehicle zero. actives 0.48% (n = 360,000); in the data active = activation above about 15%;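 note: untransfected CHO-K1 host cells lacking M1 receptor as counterscreen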
M1 antag: blocks human M1 muscarinic receptor; P11229; CHO-K1 hM1, Fluo-8 calcium fluorescence, ACh EC80 antagonist; inhibition, % at 3 µM; actives 1.3% (n = 360,000);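 active = percent inhibition above its own plate's cutoff, namely the mean of that plate's compound wells plus 3 SD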;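 note: peak over basal fluorescence ratio during 140 s after agonist addition; 0% = ACh EC80 plus DMSO and 100% = DMSO alone without agonist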
M1 ag: human M1 muscarinic receptor agonism. P11229. CHO-K1 hM1, Fluo-8 calcium fluorescence, agonist mode; 0% DMSO, 100% acetylcholine EC100. activation, % at 3 µM. actives 0.33% (n = 360,000);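 active = activation above the run's mean compound activation plus 3 SD, cut at about 16% in these data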;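 note: peak over basal fluorescence ratio within a 140 s kinetic read after compound addition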
M1 PAM parental: M1 PAM counterscreen hit in parental CHO-K1 cells. ATP EC20, Fluo-8 calcium fluorescence; 0% at ATP EC20, 100% at ATP max. activation, % at 3 µM. actives 0.02% (n = 360,000). AID 602247;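 active = activation above the run cutoff, the mean activation of all test compounds plus 3 SD, cut at about 40% in these data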;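 note: peak over basal fluorescence ratio in a 140 s read after ATP addition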
CHO-K1 Ca antag: M1 antagonist counterscreen hit in parental CHO-K1 cells | inhibition, % at 3 µM | ATP-induced calcium, Fluo-8 fluorescence | actives 0.6% (n = 360,000);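 active = inhibition above a per-plate cutoff, the plate's mean sample inhibition plus 3 SD, cut at about 24% in these data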;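 note: 0% = DMSO plus EC80 ATP and 100% = DMSO alone without ATP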
* marks the source's active call; other numbers are inactive results. Compounds with a hit are over-represented: about 2.3% of the library has one in this group of screens.

Screening O=C1CC2(CCN(C(=O)c3cccc([N+](=O)[O-])c3)CC2)Oc2ccccc21 returned CHRM1 PAM 0.4, CHO-K1 Ca ag 1.1, M1 antag -4.1, M1 ag -1.9, M1 PAM parental 6.8 and CHO-K1 Ca antag 0.0.
For CCOC(=O)N1CCN(C(=O)C2CCCCC2)CC1 the results were CHRM1 PAM 3.3, CHO-K1 Ca ag 2.7, M1 antag -8.1, M1 ag -3.3, M1 PAM parental 13.2 and CHO-K1 Ca antag -1.1.
`CC(=O)N/C(=C\c1ccccc1)C(=O)OCc1cccc(S(=O)(=O)N(C)C)c1` gave CHRM1 PAM -5.7, CHO-K1 Ca ag 15.5*, M1 antag 2.5, M1 ag -1.7, M1 PAM parental -4.9 and CHO-K1 Ca antag -3.2.
C=CCNc1nc(NCCOc2ccccc2Cl)c2sc(-c3ccccc3)cc2n1 was read as CHRM1 PAM -5.0, CHO-K1 Ca ag 1.1, M1 antag 5.7, M1 ag -4.6, M1 PAM parental 3.7 and CHO-K1 Ca antag 7.2.
`CCCCOC(=O)Nc1ccc(C(=O)OCCC)cc1` gave CHRM1 PAM -7.5, CHO-K1 Ca ag -0.5, M1 antag 6.2, M1 ag -6.2, M1 PAM parental -6.4 and CHO-K1 Ca antag 23.8*.
CCc1ccc2[nH]c(O)c(N=Nc3nc(-c4ccccc4)cs3)c2c1 was read as CHRM1 PAM -2.7, CHO-K1 Ca ag 1.1, M1 antag 6.6, M1 ag 19.7*, M1 PAM parental 25.9 and CHO-K1 Ca antag -13.8.
For CC(=O)n1cc([C@H]2C=C(C(N)=O)O[C@@H](OCc3ccc(CO)cc3)C2)c2ccccc21 the results were CHRM1 PAM -10.1, CHO-K1 Ca ag 19.8*, M1 antag 20.8, M1 ag 22.8*, M1 PAM parental 7.1 and CHO-K1 Ca antag -8.6.
For CN(C)c1ccc(/C=N\NC(=O)c2cccc3cc[nH]c23)cc1 the results were CHRM1 PAM 1.6, CHO-K1 Ca ag 2.8, M1 antag -4.0, M1 ag -3.8, M1 PAM parental 6.6 and CHO-K1 Ca antag -15.6.
`C=CCN(C)CC/C=C1\c2ccccc2CSc2ccccc21` gave CHRM1 PAM -19.8, CHO-K1 Ca ag 1.0, M1 antag 91.5*, M1 ag -5.5, M1 PAM parental 13.2 and CHO-K1 Ca antag -2.3.
For OC(COc1cccc2ccccc12)CN1CCN(c2cccc(Cl)c2)CC1 (stereo not drawn) the results were CHRM1 PAM 5.8, CHO-K1 Ca ag 21.2*, M1 antag -15.6, M1 ag -2.4, M1 PAM parental -8.8 and CHO-K1 Ca antag 9.1.
`O=C1C=C(c2cccnc2)CCC1` gave CHRM1 PAM -0.5, CHO-K1 Ca ag 2.9, M1 antag -0.2, M1 ag -3.4, M1 PAM parental 4.4 and CHO-K1 Ca antag 0.9.
COc1ccc(CN2C(=O)c3ccccc3C2C(=O)NC2CCCC(C)C2C)c(OC)c1 (stereo not drawn) was read as CHRM1 PAM 17.1, CHO-K1 Ca ag 0.1, M1 antag -26.4, M1 ag -2.6, M1 PAM parental 16.6 and CHO-K1 Ca antag -8.6.
CSc1nc(N)nc2c1ncn2CC(=O)NCCCN1CCCC1=O was read as CHRM1 PAM 2.5, CHO-K1 Ca ag -0.4, M1 antag 2.8, M1 ag -0.3, M1 PAM parental -5.0 and CHO-K1 Ca antag -0.5.
S=c1[nH]nc(Cc2ccccc2)n1Cc1ccco1 was read as CHRM1 PAM -33.0, CHO-K1 Ca ag 0.7, M1 antag 92.3*, M1 ag -12.6, M1 PAM parental 7.8 and CHO-K1 Ca antag -15.7.
Screening Cc1nonc1NC(=O)CSc1nc2ccc(Cl)cc2[nH]1 returned CHRM1 PAM 3.4, CHO-K1 Ca ag 11.6, M1 antag -6.8, M1 ag 1.1, M1 PAM parental -3.0 and CHO-K1 Ca antag 34.1*.
For CCOC(=O)c1c(-c2ccccc2)csc1NC(=O)/C(C#N)=C/c1ccc(O)c(OC)c1 the results were CHRM1 PAM 3.6, CHO-K1 Ca ag 12.8, M1 antag 29.4, M1 ag 16.7*, M1 PAM parental 10.1 and CHO-K1 Ca antag 20.9.
For CCCN(C)C1CN(Cc2cn(Cc3cccc(Cl)c3)nn2)S(=O)(=O)C1 (stereo not drawn) the results were CHO-K1 Ca ag 1.6, M1 PAM parental 11.6 and CHO-K1 Ca antag -11.6.
`COc1ccc(Cl)cc1Nc1cc(C)nc2nc(C)nn12` gave CHRM1 PAM 16.9, CHO-K1 Ca ag 0.6, M1 antag -3.8, M1 ag -0.2, M1 PAM parental 9.8 and CHO-K1 Ca antag -2.8.
`CCn1c(CNC(=O)c2ccco2)nnc1SCC(=O)Nc1cc(F)ccc1C` gave CHRM1 PAM 3.8, CHO-K1 Ca ag 0.0, M1 antag 1.3, M1 ag -3.6, M1 PAM parental -6.8 and CHO-K1 Ca antag -6.0.
`COc1ccc(O)c(CN2CCN(C/C=C/c3ccccc3)CC2)c1` gave CHRM1 PAM -8.1, CHO-K1 Ca ag 3.1, M1 antag 0.3, M1 ag -8.4, M1 PAM parental 18.8 and CHO-K1 Ca antag -22.0.
For C[N+](C)(C)C/C=C1/COCO1 the results were CHRM1 PAM -17.1, CHO-K1 Ca ag 0.1, M1 antag 96.2*, M1 ag 90.6*, M1 PAM parental 19.4 and CHO-K1 Ca antag -6.6.
CC1CCc2c(sc3ncnc(NS(=O)(=O)c4cccs4)c23)C1 (stereo not drawn) was read as CHRM1 PAM -1.2, CHO-K1 Ca ag -0.9, M1 antag 1.4, M1 ag -6.6, M1 PAM parental -8.3 and CHO-K1 Ca antag 12.8.
For Cc1oc2cc3oc(=O)c(CCC(=O)N(C)CC(=O)O)c(C)c3cc2c1C the results were CHRM1 PAM 16.7, CHO-K1 Ca ag -1.0, M1 antag -10.2, M1 ag -0.1, M1 PAM parental 7.5 and CHO-K1 Ca antag 0.9.
For CCN1CCc2nc3ccccc3c(C(=O)Nc3ccc(NC(C)=O)cc3)c2C1 the results were CHRM1 PAM 17.4, CHO-K1 Ca ag 2.7, M1 antag -15.2, M1 ag -0.9, M1 PAM parental 22.0 and CHO-K1 Ca antag -9.3.
`CCCCN1C(=O)Cc2c1nc(N)c1c(N)nc(N(CCC)CCC)c(C#N)c21` gave CHRM1 PAM 0.3, CHO-K1 Ca ag 0.4, M1 antag 12.8, M1 ag -1.8, M1 PAM parental -8.7 and CHO-K1 Ca antag 24.6*.
`COC(=O)CCCCCCCCC(O)C[N+]1(C)CCOCC1` (stereo not drawn) gave CHRM1 PAM -6.3, CHO-K1 Ca ag -0.1, M1 antag 10.1, M1 ag -9.2, M1 PAM parental -8.2 and CHO-K1 Ca antag 7.2.
